The record followed here is PubChem BioAssay AID488841 (Sanford-Burnham Center for Chemical Genomics, 2010).

As usually defined, the inhibition is the relative decrease from the control value, in per cent.

Each structure is given as a SMILES string. Hit rate of the full screen: of about 1,400 compounds, about 380 (27%) were called active. The list shows a part of the results. Unmarked numbers belong to inactive results.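 The calls were made as follows: active = mean inhibition above 50% across duplicate retests at 10 µM; inactive = the rest.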

The nature of this assay: yeast NALP1 reporter signal suppression – S. cerevisiae, luminescence, single concentration, NALP1 inhibitor project, confirmation (AID 488841).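 Also: plate controls were DMSO in galactose medium for no effect and cells in plain SD medium for full effect.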 As to conditions: S. cerevisiae NALP1/ASC/Caspase-1 reporter, beta-gal luminescence; at 10 µM; stronger effect = higher value.
For `O=C(c1cccc([N+](=O)[O-])c1)n1nc(-c2ccccc2)nc1NCc1ccccc1`, the inhibition is 37%.

In the case of `CN1CCN(S(=O)(=O)c2ccc(Br)c3nsnc23)CC1`, the inhibition is 19.9%. With `COc1ccc(OCCCC(=O)Oc2ccc(OC)cc2)cc1` the figure was 42.6%; with `CCn1ncc([N+](=O)[O-])c1C(=O)Nc1ccc(C(=O)N2CCCCC2)cc1`, 32.5%; with `CC1=C(C(=O)Nc2ccc(Cl)cc2)C(c2ccco2)NC(=O)N1` (stereo not given), 23.4%.

Turning to `Cn1c(/C(C#N)=C/C2CC=CCC2)nc2ccccc21` (stereo not given), the inhibition was 37%. For `O=C1/C(=C/c2ccccc2)CCCc2ccccc21`, the inhibition is 57.9% (active). As for `COc1ccc(C(CCNCc2ccccc2F)c2ccc(F)cc2)cc1` (stereo not given), the inhibition is 48.2%. For the compound `Cc1csc(NC(=O)CCc2ccc(S(=O)(=O)N3CCOCC3)cc2)n1`, the inhibition is 30.4%. With `COc1ccccc1NC(=O)Nc1ccc2c(c1)nnn2C`, the inhibition is 18.6%. Turning to `Cc1ccc(-n2nnnc2C(Cl)c2nnnn2-c2ccc(C)cc2)cc1`, the inhibition is 71.5% (active). With `CC(C)CC(=O)/C(=C\c1ccc(Cl)cc1Cl)n1cncn1`, the inhibition was 100% (active). Turning to `CCOC(=O)NC1(NCc2ccccc2)Oc2ccccc2O1`, the inhibition was 32.2%. The same measure for `Cc1cc(N/N=C/c2ccccc2)nc(NCc2ccccc2)n1`: 58.4% (active); for `CCN(C(=O)[C@@H]1CCCN1C(=O)c1cccs1)c1nc2cc(Cl)ccc2s1`: 46.8%; for `c1ccc(-c2ccc(-c3cn4c(n3)CCC4)cc2)cc1`: 85.2% (active).

For `CN(C)CCNC=C(C(=O)Nc1ccc(Cl)cc1Cl)C(=O)Nc1ccc(Cl)cc1Cl`, the inhibition was 38.9%. For the compound `CCOC(=O)CNC(c1ccccc1)c1cc(Br)ccc1NC(=O)CCN1CCOCC1` (stereo not given), the inhibition is 27.6%. With `Cc1ccc(N2C(=O)c3ccc(C(=O)O)cc3C2=O)cc1C` the figure was 28.4%; with `COc1cc(NC(=O)c2cccs2)cc(OC)c1`, 78.8% (active); with `COC(=O)c1cccc(NC(=O)/C=C/c2ccc3c(c2)OCO3)c1`, 60.6% (active). `O=C(NC(=S)Nc1cccnc1)c1cc2ccccc2o1`: the inhibition was 55.4% (active). In the case of `CCCCOc1ccc(CSC2=NCCN2)cc1[N+](=O)[O-]`, the inhibition is 43.9%. As to `O=C(NC(=S)NCCCN1CCOCC1)c1ccc([N+](=O)[O-])cc1`, the inhibition is 40%.

In the case of `Cc1ccc(Nc2cc(C)nc(NCc3ccccc3)n2)cc1`, the inhibition was 58.3% (active).

Regarding `CC(C)(C)n1nc(-c2ccc(F)cc2)c2c(N)ncnc21`, the inhibition is 91.7% (active).

Regarding `Cc1cccc(N2C(=O)CC(Sc3ccccc3C(=O)O)C2=O)c1` (stereo not given), the inhibition is 42.5%. For the compound `C=CCNCCCCOc1ccc(Br)cc1C`, the inhibition is 41.7%. As for `CCOC(=O)c1[nH]c2ccc(Br)cc2c1NC(=O)CCN1CCC(C)CC1`, the inhibition is 32.4%.

For the compound `Cc1sc(-c2ccncc2)nc1OC(=O)c1ccccc1`, the inhibition is 47.5%.

Take `O=C(CCSCc1cccc(Cl)c1)NCCc1ccccc1`: the inhibition is 45.4%. Regarding `O=C(Nc1cccnc1)Nc1ccc2c(c1)OCO2`, the inhibition is 32.1%. As to `Cc1cccc(NCc2nc3ccccc3n2C)c1`, the inhibition was 66% (active). As for `COc1cccc(CNC(=O)CSc2ccc(-c3ccncc3)nn2)c1`, the inhibition was 34.1%. As for `O=C(Nc1ccccc1)N1CCc2ccccc2C1`, the inhibition is 62% (active). With `CCCCCCC(=O)N(O)C1CC(=O)N(Cc2ccccc2)C1=O` (stereo not given), the inhibition was 15.2%. With `COc1cc(C(=O)CCN2CCC(c3ccccc3)C2)cc(OC)c1OC` (stereo not given) the figure was 41%; with `Cc1cc(C)c(S(=O)(=O)Nc2cc(SCC(=O)O)c(O)c3ccccc23)cc1C`, 22.2%. As to `Cc1cccc(/C=N/n2c(-c3cc(-c4ccccc4)n[nH]3)n[nH]c2=S)c1`, the inhibition was 27.3%.

On to `COc1ccc(OC)c(/C=c2\sc3nc(-c4cccs4)nn3c2=O)c1`, for which the inhibition is 28.1%. With `COC(=O)c1ccc(C(=O)OC)c(NC(=O)CN2CCN(c3ccccc3OC)CC2)c1`, the inhibition is 38.4%. Consider `CN1C(=O)CSc2ccc(NC(=O)N3CCN(c4ccccn4)CC3)cc21`, for which the inhibition is 24%. Regarding `COc1ccc(CN2CCNC(=O)C2CC(=O)N(Cc2nccn2C)C(C)C)c(OC)c1` (stereo not given), the inhibition was 14.8%. Turning to `CN(C)c1ccc(O)c2c1CC1CC3[C@@H](N(C)C)C(=O)C(C(N)=O)=C(O)[C@]3(O)C(=O)C1=C2O` (stereo not given in full), the inhibition is 28.8%. For `CCOC(=O)C[N+](CC)(CC)CC#Cc1ccccc1`, the inhibition was 15.1%. Take `O=S(=O)(/N=C/c1c(O)ccc2ccccc12)c1cccs1`: the inhibition is 29.8%. Take `OC(CNCCC1C=Nc2ccccc21)Cn1c2ccc(Cl)cc2c2cc(Cl)ccc21` (stereo not given): the inhibition is 40.7%. With `CCC(C)C(=O)N1c2ccccc2C(=C2SC(C(=O)OC)=C(C(=O)OC)S2)C(=S)C1(C)C` (stereo not given) the figure was 40%; with `COC(=O)c1c(NC(NC(=O)C(C)C)C(Cl)(Cl)Cl)sc2c1CCC2` (stereo not given), 21%; with `COCCCNCCOc1cc(C(C)C)ccc1C`, 30.8%. Consider `N#CC(C#N)=C1C=CC=CN1/C(=C\c1ccccc1Cl)C(=O)c1ccccc1`, for which the inhibition was 5.75%.

Take `O=S(=O)(CC12C3C4C5C1C2C(Br)(C43)C51OCCO1)c1ccccc1` (stereo not given): the inhibition was 40%. As for `COc1ccc(/C=N/NC(=O)c2csc(-n3nc(C)cc3C(F)(F)F)n2)cc1`, the inhibition was 17.9%. As to `CCOC(=O)Nc1cccc(Nc2ccccc2)c1`, the inhibition is 52.2% (active). For `Clc1ccc2oc3c(Cl)ncnc3c2c1`, the inhibition was 23.1%. Consider `Cc1cc(C)cc(N2C(=O)CC(Sc3ncn[nH]3)C2=O)c1` (stereo not given), for which the inhibition is 62.3% (active). `COc1ccc(CNCC(O)(c2ccccc2)c2ccc(Cl)cc2)cc1` (stereo not given): the inhibition is 57.9% (active). As for `C/C(=N\Nc1nc2c(s1)CCCC2)c1ccccc1`, the inhibition was 29.5%. With `N/C(Cc1ccc(Cl)cc1)=N\OC(=O)C1CCCCC1`, the inhibition was 46.6%.

Take `OC(COc1ccc2c(c1)CCC2)CN1CCN(c2ccccc2F)CC1` (stereo not given): the inhibition was 73.8% (active). As to `CCOC(=O)c1cc(-c2ccccc2)n(CC(=O)Nc2ccc(OC)c(OC)c2)c1C`, the inhibition is 25.8%. Turning to `COc1ccccc1NC(=O)C1=C(C)NC(=O)NC1c1cccs1` (stereo not given), the inhibition is 27.1%.

Take `Cc1nc(-c2ccccc2)cn2c1nc1ccccc12`: the inhibition is 49%. With `Nc1nc(NCc2ccco2)nc(N2CCCCCC2)c1[N+](=O)[O-]` the figure was 62.6% (active); with `Cc1cc2ccccc2n1CCNCc1c(C(=O)N2CCOCC2)nc2ccccn12`, 28.2%; with `CC(C)Cn1c(CN(Cc2ccccc2)Cc2ccccc2)nc2c1c(=O)n(C)c(=O)n2C`, 35.5%. `CCCCCCNc1nc(NCc2ccco2)nc(OCC)n1`: the inhibition is 52.5% (active). Turning to `O=C1c2ccsc2SCCN1Cc1c(Cl)cccc1Cl`, the inhibition was 53.7% (active).

Turning to `CC(C)C(NS(=O)(=O)c1ccc2c(c1)oc(=O)n2C)C(=O)N1CCN(C2CCCCC2)CC1` (stereo not given), the inhibition is 25.9%. On to `CN1CCN(S(=O)(=O)c2ccc(NC(=S)NC(=O)C(C)(C)C)cc2)CC1`, for which the inhibition is 26.6%.

Consider `CCN(CC)c1ccc(NC(=O)Cn2cc3c(n2)CCC(C)C3)c(C)c1` (stereo not given), for which the inhibition was 50.9% (active). With `COc1ccc(C(C)C)cc1S(=O)(=O)n1cnc(C)c1` the figure was 18.5%.

Consider `COC(=O)CCn1nnc(-c2ccc(C(C)C)cc2)n1`, for which the inhibition was 38.5%. Turning to `OC(CN1CCN(Cc2ccccc2)CC1)Cn1c2ccccc2c2ccccc21` (stereo not given), the inhibition was 63.1% (active). In the case of `Cc1ccc(/C(N)=N/OC(=O)c2ccc(Cl)cc2Cl)cc1`, the inhibition is 36%. Turning to `O=C(CSC1=NS(=O)(=O)c2ccccc21)Nc1ccccc1`, the inhibition was 37%. With `COc1ccccc1OCC(=O)NCCSCc1ccccc1Cl` the figure was 55.5% (active); with `CCOC(=O)c1ccc(N2C(=O)CC(N3CCCC(C)C3)C2=O)cc1` (stereo not given), 35.9%; with `CCCCCCCCCCCCCCCC[n+]1ccc(/C=N/O)cc1`, 82% (active). In the case of `Cc1[nH][nH]c(=O)c1C(c1c(C)[nH][nH]c1=O)c1cn(Cc2ccc(Cl)c(Cl)c2)c2ccccc12`, the inhibition was 35.5%.

Turning to `CC1CCCCN1C(=S)NCCc1ccccc1` (stereo not given), the inhibition was 47.7%.

In the case of `COC(=O)c1ccccc1SC1CC(=O)N(c2ccccc2)C1=O` (stereo not given), the inhibition was 40.2%. Take `CCOC(=O)CSc1nnc(-c2ccccc2)c(=O)[nH]1`: the inhibition is 33.8%.

In the case of `CN1CCc2cccc3c2[C@@H]1Cc1ccc(O)c(O)c1-3`, the inhibition is 71.3% (active). On to `COc1ccc2cnn(-c3ccc(C)cc3)c(=O)c2c1OC`, for which the inhibition is 36.9%.

Take `CCC(C)NC(=O)c1cc2cc3ccc(OC)cc3nc2s1` (stereo not given): the inhibition is 54.9% (active).

`O=C(Nc1nc2c(c(=O)[nH]1)CCCC2)C1CC1`: the inhibition was 27%. `CN1CCc2cccc3c2[C@H]1Cc1ccc(O)c(O)c1-3`: the inhibition is 42.5%. Take `C=CCNC(=S)N/N=C(\C)c1ccccn1`: the inhibition was 57.5% (active). The same measure for `COc1ccc(Cc2nnc(SC)[nH]c2=O)cc1`: 22.6%. With `CC(C)Cc1nnc(NC(=O)CSc2nc(N)cc(=O)[nH]2)s1` the figure was 23.4%; with `CCN1CCN(C(=O)N[C@@H](C(=O)N[C@@H]2C(=O)N3[C@@H]2SC(C)(C)[C@@H]3C(=O)O)c2ccccc2)C(=O)C1=O`, 45.5%; with `CN(C)Cc1ccccc1Sc1ccccc1Br`, 28.9%. For the compound `Cc1ccc2cc(CN(Cc3ccco3)C(=O)NC3CCCCC3)c(=O)[nH]c2c1C`, the inhibition was 18.7%.

Take `CC1CCCN(CCOCCOc2ccc(Br)cc2Cl)C1` (stereo not given): the inhibition is 42%. Regarding `COCCCN(CCCN)Cc1ccco1`, the inhibition was 73.2% (active). Consider `CCOC(=O)c1c(C)[nH]c(N=Nc2cccc(C)c2)c1C`, for which the inhibition is 46.4%. In the case of `Cc1ccc(S(=O)(=O)NCc2ccc(C(=O)NCCCN3CCC(Cc4ccccc4)CC3)cc2)cc1`, the inhibition is 22%.

`CCOC(=O)c1nc(C)sc1-c1ccnn1S(=O)(=O)c1ccc(C)cc1`: the inhibition is 29.4%. For `Cn1nc(-c2ccccc2)c(-c2nc(-c3ccc(Cl)cc3)no2)c1Cl`, the inhibition is 16.6%. As for `Cc1ccc(C(=O)c2no[n+]([O-])c2C(=O)c2ccc(C)cc2)cc1`, the inhibition is 58.2% (active). For the compound `Cc1ccc(S(=O)(=O)NC2=NCN(CCOC(=O)c3ccc([N+](=O)[O-])cc3)CN2)cc1`, the inhibition was 22.2%. Regarding `Brc1cccc(OCCCCN2CCCCC2)c1`, the inhibition is 29.7%. The same measure for `CC(C)NCCCCOc1cccc(Br)c1`: 43.9%; for `CN(C)CCN(C(=O)/C=C/c1cccs1)c1nc2c(F)cc(F)cc2s1`: 51.6% (active); for `CCCCSc1nnc(CCNC(=O)OC(C)(C)C)o1`: 42.2%. With `COC(=O)c1ccc(NC(=O)C(=O)N2CCCC2)cc1` the figure was 45.1%; with `COc1ccccc1NC(=O)CCN1CCN(Cc2ccccc2)CC1`, 44.5%. Consider `O=C1CSC(=S)N1c1ccc(O)cc1`, for which the inhibition is 95.2% (active). Turning to `CS(=O)(=O)N1CCC(C(=O)Nc2ccc3c(c2)OCO3)CC1`, the inhibition is 30.6%.
